{
  "source": "paper PMC4878873",
  "target": "COP9 signalosome complex subunit 4 (UniProt Q9BT78)",
  "assay": "cross-link between two proteins; cross-linking mass spectrometry",
  "data": [
    {"substance": "E3 ubiquitin-protein ligase RBX1, P62877", "values": [
      {"measurement": "listed as a hit", "result": "yes"}
    ]}
  ]
}
